Test results published in PubChem BioAssay AID924 (National Center for Advancing Translational Sciences (NCATS), 2007).
The campaign covered roughly 130,000 compounds. About 1,200 (0.92%) were called active. Inconclusive results (about 3%) are left out. Calls follow the shape of the dose curve; as a rule, active = well fitted cell-killing curve with a large enough effect; inconclusive = small, poorly fitted or top-dose-only effect; inactive = no such curve, though single readings can be large or run the other way. The sample as a whole holds a higher share of actives than the screen did.

assay: qHTS Screen for Compounds that Selectively Target Cancer Cells with p53 Mutations: Cytotoxicity of p53ts Cells at the Permissive Temperature; settings: H1299-p53A138V at 32C, ATP luminescence viability, 24 h; series mostly up to 46.1 µM; activity change, negative = cytotoxicity: at the top concentration; also: nearly all actives have a fitted effect of over 55% in size;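 as to activity change, negative = cytotoxicity: 0% = DMSO and -100% = full killing by reference compound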
Procedure, shortened: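 ATP-content luminescence (ATPlite) read-out after 24 h compound exposure at 32C in H1299-p53A138V cells (600/well). Tested up to 46 uM. Normalized to DMSO (0%) and 100 uM tamoxifen (100% killing); Hill-fit AC50.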
Potency is read from the fitted curve at half-maximal effect.

SMILES | Potency | activity change, negative = cytotoxicity
COc1ccc(NC(=O)NC(C)c2c(-n3cccc3)sc(C)c2C)cc1OC (centres undefined) | – | 21.5% (inactive)
Cc1nn(CC(=O)NCCc2ccccc2)c(=O)c2c1sc1ccccc12 | – | 18.9% (inactive)
c1c2c(cc3sc(N4CCCCC4)nc13)OCCO2 | 1.26 µM (active) | –
CC(C)c1nc(-c2ccccn2)no1 | – | 4.68% (inactive)
CCOc1ccccc1NC(=O)c1ccc2c(c1)CCN2S(=O)(=O)c1ccc(C)cc1 | – | 7.8% (inactive)
CCc1ccc(-c2nnn(Cc3nn[nH]n3)n2)cc1 | – | -29.7% (inactive)
c1coc(-c2nc3nc4ccccc4n3nc2-c2ccco2)c1 | – | -9.48% (inactive)
COc1ccc2cc(-c3nc(Cl)c4c5c(sc4n3)CC(C)CC5)c(=O)oc2c1 (centres undefined) | – | 5.32% (inactive)
COc1cc(OC)c(OC)cc1/C=C/c1nc2cc3ccccc3cc2c(=O)n1-c1ccc(F)c(Cl)c1 | – | 4.14% (inactive)
CCC(CC)c1nn2cc(-c3ccccc3)nc2s1 | 5.01 µM (active) | –
Cc1cccc(NC(=O)N2CCN(C)c3ncccc32)c1C | – | -5.84% (inactive)
COc1ccc(C2=NC3(CCCCC3)N(CC(=O)Nc3ccc(C(C)C)cc3)C2=O)cc1 | – | 8.4% (inactive)
COc1ccc(-n2ncc3c(N4CCc5ccccc54)ncnc32)cc1 | – | -11.5% (inactive)
O=C(CCSCc1ccccc1F)N1CCN(c2ccc(Cl)cc2)CC1 | – | -8.82% (inactive)
O=C(Nc1nc2c(s1)CCCC2)c1ccccc1F | 7.94 µM (active) | –
Cc1csc(-c2nc3ccccc3n2C)n1 | 15.8 µM (active) | –
c1csc(-c2nc(-c3ccncc3)no2)c1 | – | -13.7% (inactive)
COc1ccc(C)cc1N(C)C(=O)c1c(C)oc2ncnc(N3CCOCC3)c12 | – | 4.57% (inactive)
Cc1nn2c3ccccc3nc2n(C)c1=O | – | 5.55% (inactive)
COC(=O)c1ccc2c(=O)n(CC3CCCO3)c(=S)[nH]c2c1 (centres undefined) | – | 6.83% (inactive)
CCCCc1nn2c(=O)cc(COC(=O)c3ccccc3NC(=O)C(C)(C)C)nc2s1 | – | -3.39% (inactive)
COc1ccc(NC(=O)c2sc3nc[nH]c(=O)c3c2C)cc1 | – | 2.8% (inactive)

SMILES | Potency | activity change, negative = cytotoxicity
CC1(C)CC(=O)c2cc(OCC(=O)NCC3CCCO3)ccc2O1 (centres undefined) | – | -7.04% (inactive)
Cc1c(NC(=O)Cc2ccccc2)cccc1-c1nc2cccnc2s1 | – | 6.14% (inactive)
O=C(CCc1nc(CN2CCN(S(=O)(=O)c3ccc(F)cc3)CC2)no1)N1CCCCC1 | – | 2.7% (inactive)
O=C(c1ccc(Cl)cc1)n1nc(-c2cccnc2)nc1NCc1ccc(F)cc1 | – | 12.6% (inactive)
COc1ccc(-c2nc(-c3ccccc3)no2)c(OC)c1 | 5.01 µM (active) | –
CCOc1ccccc1N(CC)C(=O)c1cc2ccc3cccnc3c2[nH]1 | – | 40.2% (inactive)
NC(=O)CSc1oc(-c2cccs2)nc1S(=O)(=O)c1ccccc1 | – | 6.56% (inactive)
O=C(Nc1cccc(NC(=O)c2ccco2)c1)c1cnccn1 | – | -6.2% (inactive)
Cc1ccc(-c2cnc(NCc3ccc(C(C)C)cc3)n2C)cc1 | – | -10.2% (inactive)
CCc1cc2c(cc3c(=O)n(CC(=O)NCc4cccc(Cl)c4)nc(CC)n32)s1 | – | 9.64% (inactive)
COc1ccc(N(C)C(=O)C2CCN(S(=O)(=O)c3cc(Br)cc4c3N(C(C)=O)CC4)CC2)cc1 | – | 1.57% (inactive)
Cc1ccsc1C(=O)OCC(=O)c1cc(C)n(CC2CCCO2)c1C (centres undefined) | 5.01 µM (active) | –
CCOc1ccc(NC(=O)CSc2c3c(nc4ccccc24)CCCC3)cc1 | 22.4 µM (active) | –
Cc1nnc(NC(=O)CSc2nc3c([nH]c4ccccc43)c(=O)n2-c2cccc(Cl)c2)s1 | – | -0.819% (inactive)
O=C(Nc1cc(C(F)(F)F)ccc1Cl)c1nc2ccccc2nc1N1CCCCC1 | – | -6.02% (inactive)
Cc1ccc2nc(CC(=O)c3ccc4ccccc4c3)c(=O)[nH]c2c1 | – | 3.51% [at 9.22 µM] (inactive)
Cc1ccc2nc(N3CCN(c4cccc(Cl)c4)CC3)c3nnnn3c2c1 | – | -2.07% (inactive)
CC(C)Sc1oc(-c2cccs2)nc1S(=O)(=O)c1ccc(Cl)cc1 | – | 7.99% (inactive)
COc1ccccc1CNC(=O)c1ccc(NC(=O)N2CC(C)Sc3ccccc32)cc1 (centres undefined) | – | -4.08% (inactive)
CCn1cc(C(=O)NCCc2ccccc2)c(=O)c2cc(S(=O)(=O)N3CCCCCC3)ccc21 | – | 15.6% (inactive)
Cc1ccnc(NC(=O)c2ccc(NC(=O)c3ccco3)cc2)c1 | – | -29.1% (inactive)
CC(C)c1ccc(-c2nn[nH]n2)cc1 | 12.6 µM (active) | –
